IDE exosite inh: displaces the probe from the exo-site of human IDE. P14735. purified IDE, FL-6b probe fluorescence polarization; active compounds read low. z-score at 20 µM. 6.3% of 17,000 active. AID 1259349;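 active means z-score of -3 or lower, meaning strong loss of probe binding signal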;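 further: His-tagged human IDE residues 42-1019 made in E. coli with 30 nM FL-6b probe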
Target sequence (P14735 42-1019 limits assumed): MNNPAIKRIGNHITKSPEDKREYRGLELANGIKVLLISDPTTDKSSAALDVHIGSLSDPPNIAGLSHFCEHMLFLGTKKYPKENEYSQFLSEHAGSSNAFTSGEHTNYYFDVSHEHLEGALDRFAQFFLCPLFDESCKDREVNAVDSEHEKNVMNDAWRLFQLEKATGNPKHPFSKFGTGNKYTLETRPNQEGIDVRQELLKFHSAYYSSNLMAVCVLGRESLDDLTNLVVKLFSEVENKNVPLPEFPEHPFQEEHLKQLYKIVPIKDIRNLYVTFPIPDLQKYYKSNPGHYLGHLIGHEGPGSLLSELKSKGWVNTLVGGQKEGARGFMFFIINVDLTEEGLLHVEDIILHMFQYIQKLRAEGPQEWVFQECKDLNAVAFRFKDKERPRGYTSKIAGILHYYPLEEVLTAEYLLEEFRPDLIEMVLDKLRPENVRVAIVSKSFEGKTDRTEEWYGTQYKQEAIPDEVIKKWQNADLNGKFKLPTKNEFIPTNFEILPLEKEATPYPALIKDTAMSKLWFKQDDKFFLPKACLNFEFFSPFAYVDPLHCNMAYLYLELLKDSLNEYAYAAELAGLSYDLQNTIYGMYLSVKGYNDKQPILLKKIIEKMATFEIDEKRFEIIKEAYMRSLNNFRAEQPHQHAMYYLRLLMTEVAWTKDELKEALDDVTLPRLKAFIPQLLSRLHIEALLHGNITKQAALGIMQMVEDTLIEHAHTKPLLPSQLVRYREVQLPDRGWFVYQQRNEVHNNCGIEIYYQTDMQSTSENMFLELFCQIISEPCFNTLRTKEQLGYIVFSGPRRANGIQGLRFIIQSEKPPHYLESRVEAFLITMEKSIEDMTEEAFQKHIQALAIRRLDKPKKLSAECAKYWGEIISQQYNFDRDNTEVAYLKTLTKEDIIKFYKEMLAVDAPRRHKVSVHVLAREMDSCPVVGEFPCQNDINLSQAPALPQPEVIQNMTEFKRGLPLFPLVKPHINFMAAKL
The depositor's hits bear a star. The sample as a whole holds a higher share of hits than the screen did.

SMILES	IDE exosite inh
Cc1cccc(S(=O)(=O)N2CCCCN3[C@H](CO)[C@H](c4ccc(-c5cccnc5)cc4)[C@H]3C2)c1	4.9
O=C(NC[C@H]1N[C@H](CO)[C@@H]1c1ccc(-c2cncnc2)cc1)C1CCC1	0.2
COc1ccccc1CN1[C@@H]2c3ccc(C4=CCCC4)c(=O)n3C[C@H]1[C@H](CO)[C@H]2C(=O)N(C)C	-0.7
COc1ccc(C#Cc2ccc([C@H]3[C@@H](CO)N4C(=O)CN(C(=O)NC(C)C)C[C@H]34)cc2)cc1	1.4
CS(=O)(=O)N1[C@H](C#N)[C@H](c2ccccc2-c2ccccc2F)[C@@H]1CO	-1.3
O=C(C1CCCCC1)N1CC(=O)N2[C@@H](CO)[C@H](c3ccc(Br)cc3)[C@@H]2C1	3.8
O=S(=O)(c1ccccc1F)N1CCCCN2[C@H](CO)[C@H](c3ccc(-c4ccncc4)cc3)[C@H]2C1	2.6
CN(C)C(=O)c1cccc(-c2ccc3c(c2)[C@H]2[C@H](CCN2C(=O)Cc2ccccc2)[C@@H](CO)N3)c1	2.3
CCCC#Cc1ccc([C@H]2[C@H]3CN(S(C)(=O)=O)CCCCN3[C@H]2CO)cc1	2.7
O=S(=O)(Cc1ccccc1)N1CCCCN2[C@H](C1)[C@H](c1ccc(-c3cccnc3)cc1)[C@@H]2CO	-0.26
C/C=C/c1ccc([C@H]2[C@H](CO)N3C(=O)CN(C(=O)Nc4ccc(OC)cc4)C[C@@H]23)cc1	-0.39
C[C@H](CO)N1C[C@H](C)[C@H](CN(C)C(=O)Nc2ccc3c(c2)OCO3)OCc2cn(nn2)CCCC1=O	-0.4
O=C(NC1CCCC1)N1CCCCN2[C@H](C1)[C@H](c1ccc(/C=C/c3ccccc3)cc1)[C@@H]2CO	-13*
CCC(=O)N1CC(=O)N2[C@H](CO)[C@H](c3ccc(C#Cc4cccc(OC)c4)cc3)[C@@H]2C1	-8.7*
COc1ccc(NC(=O)N2CCCCN3[C@@H](CO)[C@H](c4ccc(-c5ccccc5F)cc4)[C@@H]3C2)cc1	-0.77
N#C[C@@H]1[C@@H](c2ccc(-c3cccc(F)c3)cc2)[C@@H](CO)N1S(=O)(=O)c1cccc(F)c1	5.2
Cc1ccc(-c2ccc([C@@H]3[C@@H](CO)N4CCCCN(S(=O)(=O)c5ccccc5C)C[C@@H]34)cc2)cc1	2.2
COc1ccc(C#Cc2ccc([C@@H]3[C@@H](CO)N4C(=O)CN(C(=O)c5ccccc5)C[C@H]34)cc2)cc1	-0.18
CCCC#Cc1ccc([C@@H]2[C@@H](CO)N3C(=O)CN(C(=O)c4ccccn4)C[C@H]23)cc1	0.41
O=C(c1ccncc1)N1CCCCN2[C@H](C1)[C@@H](c1ccc(C#Cc3ccccn3)cc1)[C@@H]2CO	0.83
CN1C(=O)c2cc(NS(C)(=O)=O)ccc2OC[C@H]2O[C@@H](CC(=O)NCc3ccccc3)CC[C@@H]21	0.18
CS(=O)(=O)N1CCCCN2[C@H](CO)[C@@H](c3ccc(C4=CCCC4)cc3)[C@H]2C1	5.1
O=C(NC1CCCCC1)N1CC(=O)N2[C@H](CO)[C@@H](c3ccc(-c4cccc(F)c4)cc3)[C@@H]2C1	-13*
N#C[C@@H]1[C@@H](c2ccc(C#Cc3cccnc3)cc2)[C@@H](CO)N1C(=O)NC1CCCCC1	-0.51
O=C(Cc1ccccc1)N1CC(=O)N2[C@H](CO)[C@@H](c3ccc(C#Cc4ccccc4)cc3)[C@@H]2C1	-0.47
SMILES	IDE exosite inh
N#C[C@H]1[C@@H](c2ccccc2)[C@@H](CO)N1S(=O)(=O)Cc1ccccc1	4.8
CNC[C@H]1OCCCC[C@H](C)Oc2ccc(NC(=O)Nc3ccc(OC)cc3)cc2C(=O)N([C@H](C)CO)C[C@@H]1C	0.035
O=C(c1ccc(F)cc1)N1CC(=O)N2[C@H](C1)[C@H](c1ccc(/C=C/c3ccccc3)cc1)[C@@H]2CO	-2.8
N#C[C@H]1[C@@H](c2ccccc2C2=CCCCC2)[C@H](CO)N1C(=O)C1CCOCC1	3.5
CCS(=O)(=O)N1CC(=O)N2[C@H](CO)[C@H](c3ccc(-c4ccc(C)cc4)cc3)[C@@H]2C1	-0.8
CCS(=O)(=O)Nc1ccc2c(c1)C(=O)N(C)C[C@@H](OC)[C@@H](C)CN(CC1CCCCC1)[C@@H](C)CO2	-0.36
CC(C)(O)C#Cc1ccc([C@H]2[C@H](CO)N3CCCCN(C(=O)c4cccnc4)C[C@@H]23)cc1	3.7
CC(C)C#Cc1ccc([C@@H]2[C@@H](CO)N(C(=O)C3CC3)[C@H]2C#N)cc1	-1.5
CCCNC(=O)N1CCC2(CC1)CN(C(=O)COC)[C@H](CO)c1[nH]c3cc(OC)ccc3c12	-0.62
O=C(C1CCOCC1)N1CC(=O)N2[C@H](C1)[C@H](c1ccc(C#Cc3cccc(F)c3)cc1)[C@@H]2CO	-8.4*
Cc1ccccc1-c1ccc([C@@H]2[C@H](CO)N3C(=O)CN(C(=O)NC4CCCC4)C[C@@H]23)cc1	-8.1*
CC(C)CC#Cc1ccc([C@@H]2[C@H]3CN(C(=O)c4cnccn4)CC(=O)N3[C@H]2CO)cc1	3.8
CCC(=O)N1CC(=O)N2[C@@H](CO)[C@@H](c3ccc(C#CCc4ccccc4)cc3)[C@@H]2C1	-7.4*
Cc1noc(C)c1S(=O)(=O)Nc1ccc2c(c1)C(=O)N([C@H](C)CO)C[C@@H](C)[C@@H](CN(C)Cc1ccc(C(=O)O)cc1)OCCCC[C@H](C)O2	2.6
CN(C)CC#Cc1ccc([C@H]2[C@H](CO)N3CCCCN(C(=O)CN(C)C)C[C@@H]23)cc1	3.6
COc1ccc(-c2ccc([C@H]3[C@@H](C#N)N(C(=O)C4CC4)[C@@H]3CO)cc2)cc1	0.4
OC[C@H]1[C@H](c2ccc(C#Cc3ccccc3)cc2)[C@H]2CN(CC3CCOCC3)CCCCN21	-0.67
O=C(C1CCCCC1)N1CC(=O)N2[C@H](CO)[C@H](c3ccc(-c4cccnc4)cc3)[C@H]2C1	-4.7*
COc1cccc(NC(=O)Nc2ccc3c(c2)C(=O)N(C)C[C@@H](OC)[C@@H](C)CN[C@H](C)CO3)c1	-0.96
N#C[C@H]1[C@H](c2ccc(-c3ccccc3F)cc2)[C@H](CO)N1C(=O)C1CC1	-2.4
O=S(=O)(c1ccccc1F)N1CCCCN2[C@H](CO)[C@H](c3ccc(-c4cccnc4)cc3)[C@@H]2C1	0.54
O=C(NC1CCCCC1)N1CC(=O)N2[C@H](CO)[C@@H](c3ccc(-c4cccc(F)c4)cc3)[C@H]2C1	-1.6
C[C@@H]1CN([C@@H](C)CO)C(=O)c2c(c3ccccc3n2C)-c2ccccc2CO[C@H]1CN(C)Cc1cccc(C(=O)Nc2ccccc2N)c1	-0.067
CO[C@H](CN(C)Cc1ccc2c(c1)OCO2)[C@H](C)CN(C(=O)Nc1ccc(F)cc1)[C@@H](C)CO	0.015
COc1cccc(-c2ccc([C@H]3[C@@H](C#N)N(C(=O)Cc4ccccc4)[C@@H]3CO)cc2)c1	-3.8*
SMILES	IDE exosite inh
CCCC#Cc1ccc([C@@H]2[C@@H](CO)N3C(=O)CN(C(=O)c4cccc(F)c4)C[C@H]23)cc1	0.1
OC[C@H]1[C@@H](c2ccc(C#Cc3ccccc3)cc2)[C@H]2CN(Cc3cncnc3)CCCCN21	-0.52
CCCNC(=O)N1CC(=O)N2[C@H](CO)[C@@H](c3ccc(-c4ccc(C)cc4)cc3)[C@H]2C1	-3.1*
COc1ccc(C#Cc2ccc([C@@H]3[C@H]4CN(S(=O)(=O)c5ccccc5)CCCCN4[C@H]3CO)cc2)cc1	-0.32
COc1ccccc1NC(=O)N1CC(=O)N2[C@H](CO)[C@@H](c3ccc(-c4ccc(C)cc4)cc3)[C@@H]2C1	1.4
O=C(c1ccccn1)N1CC(=O)N2[C@@H](CO)[C@H](c3ccc(C#Cc4ccccc4)cc3)[C@@H]2C1	-9.7*
Cc1cccc(-c2ccc([C@@H]3[C@@H](CO)N4C(=O)CN(C(=O)Cc5ccccn5)C[C@H]34)cc2)c1	-5.7*
Cc1ccc(-c2ccc([C@@H]3[C@@H](CO)N4C(=O)CN(C(=O)Cc5ccccn5)C[C@H]34)cc2)cc1	-1.2
COc1ccc2c3c([nH]c2c1)[C@H](CO)N(Cc1ccc(Cl)cc1)CC31CCN(Cc2nccs2)CC1	0.23

From PubChem
